# Measurements as given in paper PMC7862700, “An all-to-all approach to the identification of sequence-specific readers for epigenetic DNA modifications on cytosine”.
# What was measured:
# Test in all cases: DAPPL (digital affinity profiling via proximity ligation, sequencing); 10 mM Tris-HCl pH 7.5, 50 mM NaCl, 1 mM DTT, 4% glycerol, room temperature, 30 min; GST-TFs on glutathione beads, 16-mer random dsDNA library, 0.1% formaldehyde crosslink after washing; high values mean tight binding
# Conditions in all cases: protein: recombinant; tags: N-terminal GST; dsDNA, one strand shown
# ELK1 = target: T1, ELK1 (Homo sapiens, UniProt P19419 1-428)
# T1 sequence: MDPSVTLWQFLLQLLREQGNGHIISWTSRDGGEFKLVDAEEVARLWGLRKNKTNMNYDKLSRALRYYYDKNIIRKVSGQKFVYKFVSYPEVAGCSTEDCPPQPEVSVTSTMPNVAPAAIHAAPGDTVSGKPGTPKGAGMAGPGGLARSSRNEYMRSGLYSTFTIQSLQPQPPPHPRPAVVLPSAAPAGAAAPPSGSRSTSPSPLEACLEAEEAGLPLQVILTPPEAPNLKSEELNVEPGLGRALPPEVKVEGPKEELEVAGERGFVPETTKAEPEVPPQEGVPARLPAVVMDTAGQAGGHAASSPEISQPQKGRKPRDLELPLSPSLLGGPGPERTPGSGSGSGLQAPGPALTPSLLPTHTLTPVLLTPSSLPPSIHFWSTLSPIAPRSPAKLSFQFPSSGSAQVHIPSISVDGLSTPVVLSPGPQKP
# In short: (§1)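 Pools were built from human transcription factors expressed in yeast as GST fusions, captured on glutathione beads and DNA-barcoded, along with a tag-only sample. Incubation with 200 nmole of a 16-mer random double-stranded DNA library lasted 30 min at room temperature in Tris/NaCl/DTT/glycerol buffer, and was followed by washing, 0.1% formaldehyde crosslinking, proximity ligation, PCR amplification and Illumina NextSeq500 sequencing. Binding signal is the quotient of each hexamer's read frequency for a factor and its frequency for the tag-only sample.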
# GABPA = target: T2, GABPA (Homo sapiens, UniProt Q06546 1-454)
# T2 sequence: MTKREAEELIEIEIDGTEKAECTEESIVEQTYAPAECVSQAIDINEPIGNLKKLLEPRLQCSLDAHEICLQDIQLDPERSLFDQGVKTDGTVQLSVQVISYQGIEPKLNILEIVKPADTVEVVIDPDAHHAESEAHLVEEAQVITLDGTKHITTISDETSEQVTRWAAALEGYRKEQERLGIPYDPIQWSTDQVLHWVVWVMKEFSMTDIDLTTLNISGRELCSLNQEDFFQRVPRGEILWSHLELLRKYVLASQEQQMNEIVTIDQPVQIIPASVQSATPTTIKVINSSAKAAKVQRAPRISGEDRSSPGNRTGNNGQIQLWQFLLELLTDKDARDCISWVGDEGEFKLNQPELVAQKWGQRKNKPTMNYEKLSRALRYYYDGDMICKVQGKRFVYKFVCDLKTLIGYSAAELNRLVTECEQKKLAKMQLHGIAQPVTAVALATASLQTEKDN
# In short: as §1
# ERG = target: T3, ERG (Homo sapiens, UniProt P11308 1-479)
# T3 sequence: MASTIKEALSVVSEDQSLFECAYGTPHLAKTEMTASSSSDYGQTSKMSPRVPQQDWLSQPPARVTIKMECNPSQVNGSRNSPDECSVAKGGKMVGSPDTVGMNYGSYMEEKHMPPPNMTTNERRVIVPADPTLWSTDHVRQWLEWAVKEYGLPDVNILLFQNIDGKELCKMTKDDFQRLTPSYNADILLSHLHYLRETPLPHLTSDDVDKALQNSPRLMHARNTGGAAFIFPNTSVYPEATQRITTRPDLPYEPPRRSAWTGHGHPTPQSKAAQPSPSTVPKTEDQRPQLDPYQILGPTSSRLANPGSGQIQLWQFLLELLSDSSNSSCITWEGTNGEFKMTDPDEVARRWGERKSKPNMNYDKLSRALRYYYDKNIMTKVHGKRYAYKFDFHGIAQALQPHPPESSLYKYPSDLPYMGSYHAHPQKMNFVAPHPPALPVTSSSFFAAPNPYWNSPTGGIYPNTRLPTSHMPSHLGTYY
# In short: as §1
# ELF1 = ELF1 (Homo sapiens, UniProt P32519 1-619)
# Sequence of ELF1 (P32519 whole entry): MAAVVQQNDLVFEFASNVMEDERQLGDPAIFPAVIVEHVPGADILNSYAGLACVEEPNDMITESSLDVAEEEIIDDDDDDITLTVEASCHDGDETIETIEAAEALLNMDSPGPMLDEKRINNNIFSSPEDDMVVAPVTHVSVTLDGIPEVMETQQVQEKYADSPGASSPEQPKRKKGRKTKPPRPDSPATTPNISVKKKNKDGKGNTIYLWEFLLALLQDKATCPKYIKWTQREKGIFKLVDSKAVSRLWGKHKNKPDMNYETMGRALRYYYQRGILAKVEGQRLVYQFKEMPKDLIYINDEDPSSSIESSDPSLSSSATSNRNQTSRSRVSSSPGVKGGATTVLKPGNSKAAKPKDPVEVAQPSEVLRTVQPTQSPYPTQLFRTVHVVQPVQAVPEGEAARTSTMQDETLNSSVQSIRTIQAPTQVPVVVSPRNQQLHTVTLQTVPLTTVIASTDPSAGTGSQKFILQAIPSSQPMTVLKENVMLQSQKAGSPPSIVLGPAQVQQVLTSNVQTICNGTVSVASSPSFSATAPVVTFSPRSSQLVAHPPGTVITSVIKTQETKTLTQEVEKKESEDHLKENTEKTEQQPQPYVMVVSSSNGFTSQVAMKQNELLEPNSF
# In short: as §1
# SPIB = SPIB (Homo sapiens, UniProt Q01892 1-262)
# Sequence of SPIB (Q01892 whole entry): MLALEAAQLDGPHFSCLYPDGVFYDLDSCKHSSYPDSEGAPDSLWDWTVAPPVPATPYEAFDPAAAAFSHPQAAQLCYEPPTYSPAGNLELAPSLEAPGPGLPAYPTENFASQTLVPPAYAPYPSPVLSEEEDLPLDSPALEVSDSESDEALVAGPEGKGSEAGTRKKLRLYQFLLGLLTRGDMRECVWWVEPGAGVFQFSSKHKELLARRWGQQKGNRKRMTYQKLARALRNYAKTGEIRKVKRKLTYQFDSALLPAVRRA
# In short: as §1
# ELF4 = ELF4 (Homo sapiens, UniProt Q99607 1-663)
# Sequence of ELF4 (Q99607 whole entry): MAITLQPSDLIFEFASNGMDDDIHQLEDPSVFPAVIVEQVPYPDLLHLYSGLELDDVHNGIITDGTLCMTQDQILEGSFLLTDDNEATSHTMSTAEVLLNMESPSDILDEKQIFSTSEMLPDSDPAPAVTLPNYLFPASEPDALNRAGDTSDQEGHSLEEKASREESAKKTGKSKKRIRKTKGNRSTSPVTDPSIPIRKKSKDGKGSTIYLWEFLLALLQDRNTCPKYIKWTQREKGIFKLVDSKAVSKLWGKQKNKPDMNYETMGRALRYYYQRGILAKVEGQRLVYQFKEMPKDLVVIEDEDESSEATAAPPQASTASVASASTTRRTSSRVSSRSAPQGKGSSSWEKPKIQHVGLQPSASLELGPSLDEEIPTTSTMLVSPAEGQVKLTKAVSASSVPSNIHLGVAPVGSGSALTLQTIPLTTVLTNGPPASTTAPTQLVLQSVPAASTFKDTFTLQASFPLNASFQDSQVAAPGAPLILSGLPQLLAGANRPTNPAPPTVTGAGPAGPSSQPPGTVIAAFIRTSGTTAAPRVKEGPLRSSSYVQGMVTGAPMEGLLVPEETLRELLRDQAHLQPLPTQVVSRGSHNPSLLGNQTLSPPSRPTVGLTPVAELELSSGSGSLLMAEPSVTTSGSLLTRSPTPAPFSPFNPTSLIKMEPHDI
# In short: as §1
# ELK4 = target: T4, ELK4 (Homo sapiens, UniProt P28324-2 1-405)
# T4 sequence: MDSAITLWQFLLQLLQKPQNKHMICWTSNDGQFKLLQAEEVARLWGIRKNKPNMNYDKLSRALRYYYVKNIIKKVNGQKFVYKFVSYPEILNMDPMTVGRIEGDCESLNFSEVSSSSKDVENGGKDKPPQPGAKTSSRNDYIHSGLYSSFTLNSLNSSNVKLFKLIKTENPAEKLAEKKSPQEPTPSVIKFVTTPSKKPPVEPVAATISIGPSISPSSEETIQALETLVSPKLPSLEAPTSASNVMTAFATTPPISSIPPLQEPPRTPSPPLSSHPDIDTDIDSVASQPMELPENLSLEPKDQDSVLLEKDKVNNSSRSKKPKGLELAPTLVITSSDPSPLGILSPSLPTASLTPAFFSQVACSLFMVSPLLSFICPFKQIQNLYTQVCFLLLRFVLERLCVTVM
# In short: as §1
# ELF3 = target: T5, ELF3 (Homo sapiens, UniProt P78545 1-371)
# T5 sequence: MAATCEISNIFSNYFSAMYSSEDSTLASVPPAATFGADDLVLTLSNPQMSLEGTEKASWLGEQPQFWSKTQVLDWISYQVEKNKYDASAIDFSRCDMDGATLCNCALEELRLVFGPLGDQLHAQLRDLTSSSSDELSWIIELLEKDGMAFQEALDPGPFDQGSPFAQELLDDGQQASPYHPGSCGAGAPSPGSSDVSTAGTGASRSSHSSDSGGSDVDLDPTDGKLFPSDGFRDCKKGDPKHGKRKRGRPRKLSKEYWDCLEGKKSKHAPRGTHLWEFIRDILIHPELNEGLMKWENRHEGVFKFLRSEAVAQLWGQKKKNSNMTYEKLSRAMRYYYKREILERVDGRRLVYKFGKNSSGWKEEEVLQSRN
# In short: as §1
# ERF = target: T6, ERF (Homo sapiens, UniProt P50548 1-548)
# T6 sequence: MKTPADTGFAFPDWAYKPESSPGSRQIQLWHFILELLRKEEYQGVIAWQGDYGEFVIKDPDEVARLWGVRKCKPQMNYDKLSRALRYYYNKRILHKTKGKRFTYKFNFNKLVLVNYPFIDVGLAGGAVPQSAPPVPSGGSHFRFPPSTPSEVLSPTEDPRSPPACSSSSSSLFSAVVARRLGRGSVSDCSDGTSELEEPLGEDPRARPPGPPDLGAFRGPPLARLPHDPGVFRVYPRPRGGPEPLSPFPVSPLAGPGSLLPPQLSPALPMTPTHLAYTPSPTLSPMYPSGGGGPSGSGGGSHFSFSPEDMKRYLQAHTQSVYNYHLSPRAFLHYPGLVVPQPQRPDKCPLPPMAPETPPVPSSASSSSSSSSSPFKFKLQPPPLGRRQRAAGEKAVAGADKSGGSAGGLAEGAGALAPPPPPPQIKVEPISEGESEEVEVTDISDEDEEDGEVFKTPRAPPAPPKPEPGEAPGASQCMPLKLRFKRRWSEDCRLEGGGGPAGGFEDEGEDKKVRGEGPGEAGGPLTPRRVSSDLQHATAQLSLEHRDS
# In short: as §1
# ETV3L = target: T7, ETV3L (Homo sapiens, UniProt Q6ZN32 1-361)
# T7 sequence: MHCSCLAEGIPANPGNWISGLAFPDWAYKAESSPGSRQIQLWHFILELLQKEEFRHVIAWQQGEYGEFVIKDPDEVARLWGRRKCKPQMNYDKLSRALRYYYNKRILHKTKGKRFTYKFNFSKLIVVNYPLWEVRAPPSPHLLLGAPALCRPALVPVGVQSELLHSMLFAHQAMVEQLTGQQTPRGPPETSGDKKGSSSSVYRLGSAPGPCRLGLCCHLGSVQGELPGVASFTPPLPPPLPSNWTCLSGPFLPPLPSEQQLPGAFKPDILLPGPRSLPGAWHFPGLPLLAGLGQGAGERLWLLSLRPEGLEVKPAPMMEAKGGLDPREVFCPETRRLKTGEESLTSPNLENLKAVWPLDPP
# In short: as §1
# SPDEF = target: T8, SPDEF (Homo sapiens, UniProt O95238 1-335)
# T8 sequence: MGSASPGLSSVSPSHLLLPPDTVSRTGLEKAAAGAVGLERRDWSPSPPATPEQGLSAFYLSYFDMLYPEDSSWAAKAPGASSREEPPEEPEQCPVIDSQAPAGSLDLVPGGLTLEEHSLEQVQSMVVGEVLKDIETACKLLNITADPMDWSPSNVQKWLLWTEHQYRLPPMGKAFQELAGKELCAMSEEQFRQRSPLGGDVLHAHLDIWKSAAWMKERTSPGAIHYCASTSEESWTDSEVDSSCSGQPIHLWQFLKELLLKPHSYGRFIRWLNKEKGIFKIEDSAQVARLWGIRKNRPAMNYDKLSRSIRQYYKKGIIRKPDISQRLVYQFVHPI
# In short: as §1
# ETV3 = target: T9, ETV3 (Homo sapiens, UniProt P41162-2 1-143)
# T9 sequence: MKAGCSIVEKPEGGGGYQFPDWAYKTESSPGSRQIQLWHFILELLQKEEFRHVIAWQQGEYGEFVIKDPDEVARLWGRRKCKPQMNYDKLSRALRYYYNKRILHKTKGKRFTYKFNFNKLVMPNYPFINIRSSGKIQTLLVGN
# In short: as §1
# ETV6 = ETV6 (Homo sapiens, UniProt P41212 1-452)
# Sequence of ETV6 (P41212 whole entry): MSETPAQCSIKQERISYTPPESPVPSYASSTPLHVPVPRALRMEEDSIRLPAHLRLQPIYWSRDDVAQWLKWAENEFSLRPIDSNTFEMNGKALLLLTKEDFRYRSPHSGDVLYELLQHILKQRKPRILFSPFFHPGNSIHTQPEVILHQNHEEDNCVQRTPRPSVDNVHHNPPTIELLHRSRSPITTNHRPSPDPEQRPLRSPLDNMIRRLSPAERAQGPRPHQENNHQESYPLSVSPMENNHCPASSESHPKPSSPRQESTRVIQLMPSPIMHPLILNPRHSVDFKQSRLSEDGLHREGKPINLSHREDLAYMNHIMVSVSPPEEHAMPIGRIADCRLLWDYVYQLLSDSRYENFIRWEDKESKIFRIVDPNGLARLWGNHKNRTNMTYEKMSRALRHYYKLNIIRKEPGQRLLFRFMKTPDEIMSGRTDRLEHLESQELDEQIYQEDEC
# In short: as §1
# EHF = target: T10, EHF (Homo sapiens, UniProt Q9NZC4 1-300)
# T10 sequence: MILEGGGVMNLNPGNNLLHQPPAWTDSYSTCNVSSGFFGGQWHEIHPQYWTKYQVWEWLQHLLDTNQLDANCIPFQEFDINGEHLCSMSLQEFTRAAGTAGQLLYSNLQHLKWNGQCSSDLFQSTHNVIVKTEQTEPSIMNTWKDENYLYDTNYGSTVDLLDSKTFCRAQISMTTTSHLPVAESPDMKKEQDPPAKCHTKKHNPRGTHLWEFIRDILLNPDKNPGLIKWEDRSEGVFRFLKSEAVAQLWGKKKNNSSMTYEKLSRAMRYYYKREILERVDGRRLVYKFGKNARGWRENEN
# In short: as §1
# ETS2 = target: T11, ETS2 (Homo sapiens, UniProt P15036 1-469)
# T11 sequence: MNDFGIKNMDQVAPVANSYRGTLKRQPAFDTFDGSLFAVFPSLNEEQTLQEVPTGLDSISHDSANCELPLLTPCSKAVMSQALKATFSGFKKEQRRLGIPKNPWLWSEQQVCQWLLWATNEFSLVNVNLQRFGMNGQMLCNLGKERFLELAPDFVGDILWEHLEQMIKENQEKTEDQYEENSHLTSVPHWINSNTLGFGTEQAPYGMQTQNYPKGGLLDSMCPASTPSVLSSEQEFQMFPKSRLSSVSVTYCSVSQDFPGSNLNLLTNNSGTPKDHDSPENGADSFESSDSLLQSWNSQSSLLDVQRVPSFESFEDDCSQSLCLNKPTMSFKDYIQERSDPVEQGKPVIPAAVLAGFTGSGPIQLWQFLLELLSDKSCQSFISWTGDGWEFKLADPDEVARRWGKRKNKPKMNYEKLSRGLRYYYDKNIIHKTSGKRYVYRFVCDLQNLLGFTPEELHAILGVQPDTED
# In short: as §1
sequence,measurement,setting,value
CACCTG,binding signal,ELK1,"1.06 fold enrichment (6-mer frequency, TF over GST control)"
same,binding signal,GABPA,"1.01 fold enrichment (6-mer frequency, TF over GST control)"
same,binding signal,ERG,"1.06 fold enrichment (6-mer frequency, TF over GST control)"
same,binding signal,ELF1,"1.09 fold enrichment (6-mer frequency, TF over GST control)"
same,binding signal,SPIB,"1.03 fold enrichment (6-mer frequency, TF over GST control)"
same,binding signal,ELF4,"1.08 fold enrichment (6-mer frequency, TF over GST control)"
same,binding signal,ELK4,"1.09 fold enrichment (6-mer frequency, TF over GST control)"
same,binding signal,ELF3,"1.05 fold enrichment (6-mer frequency, TF over GST control)"
same,binding signal,ERF,"1.07 fold enrichment (6-mer frequency, TF over GST control)"
same,binding signal,ETV3L,"1.05 fold enrichment (6-mer frequency, TF over GST control)"
same,binding signal,SPDEF,"1.07 fold enrichment (6-mer frequency, TF over GST control)"
same,binding signal,ETV3,"1.03 fold enrichment (6-mer frequency, TF over GST control)"
same,binding signal,ETV6,"1.06 fold enrichment (6-mer frequency, TF over GST control)"
GCCAAC,binding signal,ELF1,"1.01 fold enrichment (6-mer frequency, TF over GST control)"
same,binding signal,ELF4,"1.04 fold enrichment (6-mer frequency, TF over GST control)"
same,binding signal,ERF,"1.03 fold enrichment (6-mer frequency, TF over GST control)"
CTGTGT,binding signal,ELK4,"1.04 fold enrichment (6-mer frequency, TF over GST control)"
TCATTG,binding signal,ELK1,"1.01 fold enrichment (6-mer frequency, TF over GST control)"
same,binding signal,GABPA,"1 fold enrichment (6-mer frequency, TF over GST control)"
same,binding signal,ELF1,"1.03 fold enrichment (6-mer frequency, TF over GST control)"
same,binding signal,EHF,"1.03 fold enrichment (6-mer frequency, TF over GST control)"
same,binding signal,ELK4,"1.07 fold enrichment (6-mer frequency, TF over GST control)"
same,binding signal,ERF,"1.04 fold enrichment (6-mer frequency, TF over GST control)"
same,binding signal,ETV3L,"1.04 fold enrichment (6-mer frequency, TF over GST control)"
same,binding signal,ETS2,"1 fold enrichment (6-mer frequency, TF over GST control)"
